Bioassay records: PubChem, National Center for Advancing Translational Sciences (NCATS)
Menin-MLL FL inh: inhibitors of human menin-MLL interaction, wild-type MLL peptide. FP activity change, % at 61.4 µM. 290,000 tested, under 10 active. Fluorescence polarization, fluorescein-MLL peptide displacement from menin; active = well fitted curve in the direction sought with a large enough effect in the polarisation, not every such curve was filed as active; inconclusive = small, poorly fitted or top-dose-only effect, or effect the other way, or a change in a side signal; inactive = no such curve, though single readings can be large or run the other way; the % refers to the polarisation
p53 reactivation: re-activators of mutant p53; H1299 p53-A138V BP100-luciferase reporter, luminescence, 24 h; Potency, µM (highest dose often 92.2 µM), most hits filed as activators; 320,000 compounds, 0.063% hits; AID 504706; active = well fitted activation curve with a large enough effect; inconclusive = small, poorly fitted or top-dose-only effect; inactive = no such curve, though single readings can be large or run the other way; note: nearly all actives have a fitted effect of over 45% in size
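H1299 (p53-null), stable ts p53-A138V + BP100-Luc; 1000 cells/well, Opti-MEM/10% FBS; cpd 4 pt, 1:5; 24 h, 37 deg C, 5% CO2; detection reagent 10 min RT; luminescence.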
CXXC DNA block: MLL CXXC-DNA interaction inhibition. MLL-CXXC / FITC-HOXA9 DNA fluorescence polarization. Potency, µM (titrated, usually from 115 µM), actives largely listed as inhibitors. 290,000 compounds, 0.037% hits. AID 2662; active = well fitted inhibition curve with a large enough effect in the polarisation, with a control signal flat, not every such curve was filed as active; inconclusive = small, poorly fitted or top-dose-only effect, or effect the other way, or a change in a side signal; inactive = no such curve, though single readings can be large or run the other way; the % refers to the polarisation
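Fluorescence polarization: 7 uM MLL-CXXC (stock) preincubated 5 min with compounds, then 50 nM fluorescein-HOX-A9 DNA (stock) added; 30 min ambient. Buffer 50 mM Tris-HCl pH 7.5, 50 mM NaCl, 1 mM DTT, 0.05% BSA.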
Menin-MLL TR inh: menin-MLL binding inhibition, Texas Red mutant peptide. O00255. Menin + Texas Red MLL mutant peptide, fluorescence polarization. Potency, µM (series often up to 61.6 µM), hits mostly inhibitors. 270,000 compounds, 0.23% hits. AID 1768; active = well fitted inhibition curve with a large enough effect in the polarisation, with a control signal flat, not every such curve was filed as active; inconclusive = small, poorly fitted or top-dose-only effect, or effect the other way, or a change in a side signal; inactive = no such curve, though single readings can be large or run the other way; the % refers to the polarisation
ClpP mod: qHTS Assay for Activators of ClpP | ATP-dependent Clp protease proteolytic subunit (Bacillus subtilis (strain 168)), P80244 | purified B. subtilis ClpP, FRET peptide cleavage, 20 min | Potency, µM (series often up to 57.5 µM) | 340,000 compounds, 1.9% hits; active = well fitted falling curve with a large enough effect; inconclusive = small, poorly fitted or top-dose-only effect; inactive = no such curve, though single readings can be large or run the other way; note: the source files actives as falling curves though it sought activators and does not explain the sign; nearly all actives have a fitted effect of over 65% in size
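ClpP 10 microg/mL final, pH 8 Tris/KCl buffer with BSA, glycerol, Tween-20; compound pinned in; FRET-FV substrate; RT 20 min; Ex320/Em430; ΔFRET vs ADEP 5.8 microM, DMSO, no enzyme.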
Numbers stand for hits; 0 = inactive; ? = inconclusive; - = no result given; ! = repeats disagree; [ ] = remark or other dose. Many of the other results were omitted from the sample, so hits are more common in it than they were.

SMILES	Menin-MLL FL inh	p53 reactivation	CXXC DNA block	Menin-MLL TR inh	ClpP mod
O=C(NC1CCCCCCC1)c1ccccc1O	0	?	0	0	28µM
CCCCS(=O)(=O)Nc1ccc2ncn(C)c(=O)c2c1	0	0	0	0	31.6µM
COc1ccccc1-c1csc(NC(=O)c2cc(-c3cccs3)nc3ccccc23)n1	0	0	0	8.9µM	0
Cc1ccc(C(=O)N2CCOCC2)cc1S(=O)(=O)N1CCOCC1	0	0	0	0	0
CC(=O)O[C@@H]1CC[C@@]2(C)[C@H](C1)[C@H](OC(C)=O)C[C@@H]1[C@@H]2C[C@H]2[C@@H]3CN4C[C@H](C)CC[C@H]4[C@H](C)[C@H]3CC[C@@]12O	0	-	-	0	-
COC(=O)c1ccccc1N/C=C/C(=O)c1ccc(Br)cc1	0	?	0	0	25µM
O=C(Nc1ccc(Nc2ccccc2)cc1)c1ccc(Br)o1	0	32µM	0	?	0
COc1ccc(-c2ccc([C@H]3[C@H]4C=CC[C@@H](C)[C@@H]4C(=O)N3Cc3ccccc3)c(F)c2)cc1	0	0	0	-	20µM
Cc1cccc(-c2cc3nc(C)cc(NCCCN(C)C)n3n2)c1	0	0	0	0	32µM
CC(=O)c1cc2c(cc1NC(=O)C1CN(C(C)=O)c3ccccc3O1)OCO2 (stereo not given)	-	0	-	-	20µM
O=C(NC(=S)Nc1ccccc1N1CCN(C(=O)c2ccccc2)CC1)c1ccccc1F	-	0	0	-	31.6µM
CCOc1ccc(NC(=O)c2cnc3sc(N4CCOCC4)nn3c2=O)cc1	-	-	-	-	0
Cc1nn(C)cc1/C=C(/C#N)C(N)=O	-	0	0	0	16µM
COc1ccc(-c2ocnc2C(=O)Nc2ccccc2N2CCCCC2)cc1	0	0	0	0	32µM
Cc1nc(Nc2nc(CSc3nc4ccccc4[nH]3)cc(=O)[nH]2)nc2ccccc12	-	?	0	0	0
CCOc1ccc2oc(-c3ccccc3)c(C(=O)N3CCN(CCO)CC3)c2c1	0	0	0	0	14µM
Cc1ccc(-c2nnn(CC(=O)Nc3ccc4nn(-c5ccccc5)nc4c3)n2)o1	0	0	0	0	14µM
O=C(NCCc1ccccc1)c1cnc2sc(N3CCOCC3)nn2c1=O	-	-	-	-	10µM
O=C(C[n+]1ccncc1)c1ccc(Br)cc1	-	-	-	-	0
CCOc1ccc2oc(C(=O)OCC(=O)NC(=O)NC3CCCC3)c(C)c2c1	0	0	0	0	22µM
O=C1c2ccccc2NC2(CCCCC2)N1N=C1CCCCC1	0	0	0	0	18µM
Cc1nn2c(C)c(C(=O)NC(C)c3ccccc3)cnc2c1-c1ccc(F)cc1 (stereo not given)	-	-	-	-	0
COc1ccccc1CCNC(=O)C1CCC(=O)N(Cc2ccccc2OC)C1 (stereo not given)	-	0	0	-	0
COc1cc(OC)c(-c2nn3c(-c4ccco4)nnc3s2)cc1OC	0	0	0	?	28µM
CCCCc1nc2c(c3c1C[C@H](C)OC3)CN(S(=O)(=O)c1ccc(C#N)cc1)CC2	0[11.7 µM]	-	-	0[11.7 µM]	-
SMILES	Menin-MLL FL inh	p53 reactivation	CXXC DNA block	Menin-MLL TR inh	ClpP mod
CCCCNC(=O)c1cnc2sc(N3CCCCC3)nn2c1=O	-	-	-	-	0
Nc1cc(C(=O)c2ccccc2)ccc1N1CCOCC1	0	?	0	0	0
Cc1cc(=O)n2[nH]c(-c3ccc(Cl)cc3)cc2n1	0	?	0	0	28µM
N#Cc1ccc2ccn(CC(=O)NC3CCCCC3)c2c1	0	0	0	0	?
COc1ccc(-n2c(-c3ccccc3F)nc3c(cnn3-c3ccc(C)cc3)c2=O)cc1	-	-	-	-	25µM
CCOCCCNC(=O)c1cnc2sc(N3CCCCCC3)nn2c1=O	-	-	-	-	16µM
O=C(Cn1c(-c2cccs2)cc2ccccc21)NCCCN1CCN(c2cccc(Cl)c2)CC1	-	-	-	-	25µM
CCOC(=O)C1CCCN(C(=O)c2cc3cc4ccc(OC)cc4nc3o2)C1 (stereo not given)	-	0	0	-	0
O=C(O)CCCNC(=O)c1cncc(O)c1	0	0	0	0	?
CCCCNC(=O)c1cnc2sc(N3CCCCCC3)nn2c1=O	-	-	-	-	25µM
O=C(C1CCCN(Cc2ccccc2[N+](=O)[O-])C1)N1CCCC1 (stereo not given)	0	0	0	0	28µM
O=C(Nc1ccc(Cl)cc1Cl)[C@@H]1CC=C[C@@H]2CCN(C3CC3)C(=O)[C@@H]21	-	-	-	-	0
Cc1ccc(OCC(=O)N2CCOCC2)cc1C	0	0	0	0	0
CNc1ccccc1C(=O)OCC(=O)N(CCOC)c1c(N)n(CC(C)C)c(=O)[nH]c1=O	-	0	-	-	22µM
CC(C)Sc1nc(NCc2ccco2)c2c3c(sc2n1)COC(C)(C)C3	0	?	0	0	28µM
CCOc1nc(-c2ccc(C)cc2)ccc1-c1noc(COC)n1	0	0	0	0	32µM
c1ccc2[nH]c(-c3ccnc4ccccc34)nc2c1	0	?	0	0	16µM!
O=C(CC(C(=O)O)n1ccnc1)c1ccc(Cl)cc1 (stereo not given)	-	-	-	-	0
CO/N=C(/C(=O)N[C@@H]1C(=O)N2C(C(=O)O)=C(CSC(=O)c3ccco3)CSC12)c1csc(N)n1 (stereo not given in full)	0	-	0	0	-
Cc1ccccc1OCC(=O)NCC(=O)OCC(=O)c1ccc(Br)cc1	-	-	-	-	0
Cc1ccc(/C=N/N=C/c2ccc(C)s2)s1	0	?	0	0	0
C/C(=N\NC(=O)c1ccc(N)cc1)C1CC1	-	0	0	-	0
CCOC(=O)c1ccccc1NC(=O)c1cccs1	0	0	0	0	0
O=C(NCCCO)c1c(O)c2cccc3c2n(c1=O)CCC3	0	0	0	0	?
Cc1c(-n2c(SCC(=O)O)nnc2-c2ccccc2Cl)c(=O)n(-c2ccccc2)n1C	0	0	0	0	35.5µM
SMILES	Menin-MLL FL inh	p53 reactivation	CXXC DNA block	Menin-MLL TR inh	ClpP mod
O=c1[nH]c(NCCO)nc2c1C1(CCCCC1)Cc1ccccc1-2	0	0	0	0	31.6µM
COc1ccc(OC)c(CCNC(=O)c2nc(-c3ccc(Cl)cc3)n3c2CCCCC3)c1	-	-	-	-	0
Cc1ccc(S(=O)(=O)N2CCN(c3nc(Nc4ccccc4O)nc4ccccc34)CC2)cc1	-	-	-	-	0
O=C(CCc1ccccc1)Nc1ccc2c(c1)OCCO2	0	?	0	0	28.2µM
CC1CCCCC12NC(=O)N(CC(=O)c1ccc[nH]1)C2=O (stereo not given)	0	0	0	0	0
CCN(CC(=O)NCc1ccc(Cl)cc1)C(=O)c1cc(S(=O)(=O)N2CCOCC2)ccc1C	-	0	-	-	14µM
C=CCc1cccc2cc(C(=O)O)c(=O)oc12	0	0	0	0	0
COc1ccc(OC)c(/C=N\NC(=O)c2ccc(-c3ccccc3)cc2)c1	-	0	0	-	28µM
Cc1ccc(-c2cc(=O)c3cc(F)ccc3[nH]2)cc1	0	?	0	0	0
COc1ccc2c(c1OC)C(=O)OC2Nc1nc2ccccc2s1 (stereo not given)	0	0	0	-	0
